The values below come from PubChem BioAssay (NCATS).

Records with an inconclusive call do not appear. Active and inactive are the calls of the source. The call rests on the fitted dose curve; in most records, active means well fitted curve in the direction sought with a large enough effect; inconclusive means small, poorly fitted or top-dose-only effect, or another doubt; inactive means no such curve, though single readings can be large; an effect the other way counts as inactive or inconclusive.

Assay [1] is described as follows: Cellular Toxicity (caspase-3) H-4-II-E (AID 663). Further: potency means the concentration at half of the fitted maximal effect.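 On caspase-3 activation: cells exposed to compound for 16 hr before readout.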 The conditions noted are these: Potency: caspase-3 activation. The procedure, abridged: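 Caspase 3/7 activation measured by luminescent aminoluciferin substrate cleavage after 16 hr compound treatment of H-4-II-E cells in complete medium. Increase normalized between DMSO (basal) and 100 uM tamoxifen (100%); Hill-equation AC50 from concentration-response.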

Assay [2] is described as follows: Cellular Toxicity (caspase-3) Hek293 (AID 664).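 Further: cells exposed to compound for 16 h at 37 °C before readout.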 Put shortly: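 qHTS, HEK293 (human embryonic kidney), 16 h cpd exposure in complete medium. Caspase-3/7 activation = luminescence increase; normalized to DMSO/100 uM tamoxifen; Hill-fit AC50.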
A short description of assay [3]: Cellular Toxicity (caspase-3) N2a (AID 665).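 Further: compound exposure lasted 16 h at 37 °C before readout.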 Put shortly:
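Caspase-3/7 activation, measured as increased luminescence from aminoluciferin release, is quantified in mouse N2a cells exposed to compounds for 16 h. Values are normalized to DMSO and 10 uM staurosporine, with AC50 derived by Hill modelling.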

Assay [4] can be described thus: Cellular Toxicity (caspase-3) NIH 3T3 (AID 666).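 Further: caspase signal read after 16 h compound exposure.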 The procedure, abridged: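 Cells were plated at 1000 per well and incubated 5 hr at 37°C, then compound was added for 16 hr. Caspase-Glo 3/7 reagent followed for 20 min at room temperature before luminescence was read.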
A short description of assay [5]: Cellular Toxicity (caspase-3) Renal Proximal Tubule (AID 667).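 Further: cells exposed to compound for 16 hours at 37 °C before detection.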 The procedure, abridged: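 Freshly isolated primary rat kidney proximal tubule cells, 1000/well, treated 16 hr at 37 °C, then Caspase-Glo 3/7 luminescence after 1 hr. Normalized to DMSO and 10 uM staurosporine; AC50 from Hill fit.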
The target in assay [6] is Cytochrome P450 3A4 (Homo sapiens) (UniProt P08684). Briefly: qHTS Assay for Inhibitors and Substrates of Cytochrome P450 3A4 (AID 884). Further: nearly all actives have a fitted effect of over 50% in size. Further: potency means the concentration at half of the fitted maximal effect. Put shortly:
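Luminescent readout of luciferin produced by CYP3A4 (20 nM) dealkylation of Luciferin-PPXE, 25 uM (its KM). NADPH-driven reaction ran 60 min at RT after 10 min compound preincubation; data scaled to 57 uM ketoconazole as 100% inhibition.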

Assay [7] has as its target Guanine nucleotide-binding protein G(i) subunit alpha-1 (Homo sapiens) (UniProt P63096). The assay can be described thus: qHTS Assay for Inhibitors of RGS12 GoLoco Motif Activity (Green Fluorophore) (AID 879).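 Further: negative values mean loss of peptide binding seen as reduced polarization.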 The procedure, abridged:
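A drop in FITC polarization marked displacement of the FITC-tagged RGS12 GoLoco peptide (10 nM) from Gαi1 (50 nM). Compounds were incubated 10 min at room temperature in Tris pH 7.5 buffer containing 150 mM NaCl, 0.1 mM GDP and 0.05% NP40; unlabeled peptide titration served as control.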
(Quantitative high-throughput screening tests each substance at several concentrations.)

In assay [8] the target is Cytochrome P450 2C9 (Homo sapiens) (UniProt P11712). Briefly: qHTS Assay for Inhibitors and Substrates of Cytochrome P450 2C9 (AID 883). Further: nearly all actives have a fitted effect of over 60% in size. Further: potency means the concentration at half of the fitted maximal effect. Put shortly:
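Inhibition of CYP2C9 is scored as loss of luminescence, with 57uM sulphaphenazole defining 100% inhibition. Substrate Luciferin-H is used at 100uM, equal to its KM; enzyme at 10nM in 25mM KPO4, 60 min at 37C with NADPH regeneration.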

The target in assay [9] is Cytochrome P450 3A4 (Homo sapiens) (UniProt P08684). The assay can be described thus: qHTS Assay for Activators of Cytochrome P450 3A4 (AID 885). Further: nearly all actives have a fitted effect of over 65% in size. The procedure, abridged: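 Human CYP3A4 dealkylates Luciferin-PPXE to luciferin, which luciferase detection converts to light. Substrate was at its KM (25uM), buffer 200mM KPO4, reaction 60 min at RT.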
Assay [10] addresses Cytochrome P450 2D6 (Homo sapiens) (UniProt P10635). Briefly: qHTS Assay for Inhibitors and Substrates of Cytochrome P450 2D6 (AID 891). Further: potency means the concentration at half of the fitted maximal effect; nearly all actives have a fitted effect of over 60% in size. The conditions noted are these: recombinant CYP2D6, luciferin-ME EGE luminescence. The procedure, abridged:
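Luminescent read-out of luciferin formed by 5 nM human CYP2D6 demethylating 30 uM Luciferin-ME EGE (Km level) over 60 min at room temperature after NADPH regeneration addition. Data normalized to full inhibition by 1.43 uM quinidine.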

Sequence of Cytochrome P450 2C9 (Homo sapiens) (P11712 whole entry, looked up): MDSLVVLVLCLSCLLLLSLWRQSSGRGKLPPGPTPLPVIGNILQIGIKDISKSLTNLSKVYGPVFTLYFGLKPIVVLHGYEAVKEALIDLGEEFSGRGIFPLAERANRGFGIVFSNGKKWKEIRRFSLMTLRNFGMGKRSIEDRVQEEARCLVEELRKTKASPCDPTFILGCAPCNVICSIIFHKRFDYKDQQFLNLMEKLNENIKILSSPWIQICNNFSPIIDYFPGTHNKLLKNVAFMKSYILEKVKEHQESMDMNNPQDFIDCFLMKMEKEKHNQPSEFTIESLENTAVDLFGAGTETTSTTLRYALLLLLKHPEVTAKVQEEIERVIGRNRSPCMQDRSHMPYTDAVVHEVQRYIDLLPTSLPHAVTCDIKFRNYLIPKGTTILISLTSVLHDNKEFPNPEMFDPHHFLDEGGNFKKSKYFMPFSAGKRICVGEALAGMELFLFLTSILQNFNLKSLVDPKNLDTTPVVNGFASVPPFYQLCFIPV
Sequence of Guanine nucleotide-binding protein G(i) subunit alpha-1 (Homo sapiens) (P63096 whole entry, looked up): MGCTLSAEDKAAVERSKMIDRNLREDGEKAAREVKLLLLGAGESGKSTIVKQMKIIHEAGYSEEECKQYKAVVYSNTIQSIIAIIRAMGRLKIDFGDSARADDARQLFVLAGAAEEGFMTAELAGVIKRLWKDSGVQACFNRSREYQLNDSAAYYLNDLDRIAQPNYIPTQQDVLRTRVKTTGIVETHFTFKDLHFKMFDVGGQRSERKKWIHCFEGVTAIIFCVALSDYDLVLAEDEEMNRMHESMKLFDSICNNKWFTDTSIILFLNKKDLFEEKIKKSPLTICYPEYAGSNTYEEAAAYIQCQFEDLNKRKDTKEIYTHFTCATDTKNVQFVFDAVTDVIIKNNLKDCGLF
Sequence of Cytochrome P450 3A4 (Homo sapiens) (P08684 whole entry, looked up): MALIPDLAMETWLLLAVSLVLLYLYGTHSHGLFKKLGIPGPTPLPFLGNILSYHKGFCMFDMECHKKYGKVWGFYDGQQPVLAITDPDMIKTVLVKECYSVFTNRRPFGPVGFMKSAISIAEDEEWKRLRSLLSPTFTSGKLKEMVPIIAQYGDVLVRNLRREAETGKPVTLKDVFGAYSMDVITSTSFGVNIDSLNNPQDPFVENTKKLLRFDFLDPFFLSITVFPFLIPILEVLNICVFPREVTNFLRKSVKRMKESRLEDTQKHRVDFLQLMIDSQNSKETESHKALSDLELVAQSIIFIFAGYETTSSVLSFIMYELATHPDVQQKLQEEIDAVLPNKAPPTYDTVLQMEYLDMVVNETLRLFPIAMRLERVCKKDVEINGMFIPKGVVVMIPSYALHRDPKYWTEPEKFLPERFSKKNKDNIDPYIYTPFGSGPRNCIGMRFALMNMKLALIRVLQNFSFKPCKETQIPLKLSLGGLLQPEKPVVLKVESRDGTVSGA
Sequence of Cytochrome P450 2D6 (Homo sapiens) (P10635 whole entry, looked up): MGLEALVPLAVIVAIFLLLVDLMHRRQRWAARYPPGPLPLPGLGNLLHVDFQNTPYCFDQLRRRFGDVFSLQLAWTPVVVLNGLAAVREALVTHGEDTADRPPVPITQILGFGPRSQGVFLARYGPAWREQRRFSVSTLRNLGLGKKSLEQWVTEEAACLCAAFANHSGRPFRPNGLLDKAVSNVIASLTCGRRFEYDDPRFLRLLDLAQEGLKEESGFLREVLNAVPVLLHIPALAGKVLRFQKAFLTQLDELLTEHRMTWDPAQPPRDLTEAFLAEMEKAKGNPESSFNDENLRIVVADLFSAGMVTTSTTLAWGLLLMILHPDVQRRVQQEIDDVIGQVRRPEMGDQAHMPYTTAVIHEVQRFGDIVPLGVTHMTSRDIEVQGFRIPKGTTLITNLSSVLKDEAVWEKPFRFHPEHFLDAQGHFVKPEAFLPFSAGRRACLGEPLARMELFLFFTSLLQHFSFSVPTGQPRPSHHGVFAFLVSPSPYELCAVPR

For the compound `NC(=O)c1ccccc1O`, the Potency result in assay [1] and in [6] was “inactive” each time. The outcome in assay [2], in [3], in [4] and in [5] was inactive.
As for `C/C=C/c1ccc(O)c(OC)c1`, the Potency entry in assay [1] and in assay [6] was “inactive” each time. The compound was classed as inactive in assay [2], in assay [3], in assay [4] and in assay [5].
For `COc1ccc(C(Cl)=C(c2ccc(OC)cc2)c2ccc(OC)cc2)cc1`, the Potency entry in assay [1] and in [6] was “inactive” throughout. Moreover, the outcome in [2], in [3], in assay [4] and in assay [5] was inactive.
For the compound `CN(C)CCC[C@@]1(c2ccc(F)cc2)OCc2cc(C#N)ccc21`, the compound was classed as inactive in [7] and in [9]. The Potency in assay [8] is 3.16 µM (active). Moreover, the Potency entry in assay [6] is “inactive”.
As to `COc1cc([C@H]2Oc3cc([C@H]4Oc5cc(O)cc(O)c5C(=O)[C@@H]4O)ccc3O[C@@H]2CO)ccc1O`, the Potency in assay [1] is 31.6 µM (active). For the same compound, the call in assay [2], in assay [3] and in assay [5] was inactive.
As for `COc1cc(N)c(Cl)cc1C(=O)NC1CCN(Cc2ccccc2)CC1`, in assay [8], the Potency entry was “inactive”. Besides, the values for the Potency in assay [6] and in [10] were 12.6 µM (active) and 0.0126 µM (active), respectively. For the same compound, the result in [9] was inactive.
Regarding `O=C(CCCN1CC=C(n2c(=O)[nH]c3ccccc32)CC1)c1ccc(F)cc1`, the Potency result in assay [8] is “inactive”. Moreover, the compound was called inactive in assay [9]. Moreover, the Potency in [10] is 3.16 µM (active).
For the compound `O=C1C(=O)c2ccccc2C(O)=C1C1CCC(c2ccc(Cl)cc2)CC1` (centres undefined), the Potency in assay [8] is 2 µM (active). In addition, in assay [6], the Potency entry is “inactive”.
Turning to `CN(C)CCOC(=O)C(c1ccccc1)C1(O)CCCC1` (centres undefined), the Potency result in [6] was “inactive”.
In the case of `CCOc1ccc(NC(C)=O)cc1`, the Potency entry in assay [1] is “inactive”. Moreover, the outcome in assay [2], in assay [3], in assay [4] and in assay [5] was inactive.
As to `C=C[C@H]1CN2CC[C@H]1C[C@@H]2[C@@H](O)c1ccnc2ccc(OC)cc12`, in assay [1], the Potency entry was “inactive”. For the same compound, the call in assay [2], in assay [3], in [4] and in assay [5] was inactive.
In the case of `O=C(O)c1ccc(S(=O)(=O)N(Cl)Cl)cc1`, the Potency result in assay [1] and in [6] was “inactive” throughout. The compound was called inactive in assay [2], in assay [3], in assay [4] and in assay [5].
Turning to `CN(C)C(=O)Nc1ccc(Cl)c(Cl)c1`, the Potency entry in assay [6] is “inactive”.
Turning to `CCOc1ccccc1C(N)=O`, the Potency entry in [1] and in [6] was “inactive” each time. The result in assay [2], in assay [3], in [4] and in assay [5] was inactive.
For `CCCCC(CC)COC(=O)c1ccc(N(C)C)cc1` (centres undefined), the Potency entry in assay [1] was “inactive”. The outcome in assay [2], in [3], in assay [4] and in assay [5] was inactive.
`CCCN(CCC)S(=O)(=O)c1ccc(C(=O)O)cc1`: the Potency entry in [1] and in assay [6] was “inactive” in each case. The compound was called inactive in [2], in [3], in assay [4] and in assay [5].
Consider `OC[C@H]1O[C@@H]2O[C@H]3[C@H](O)[C@@H](O)[C@@H](O[C@H]4[C@H](O)[C@@H](O)[C@@H](O[C@H]5[C@H](O)[C@@H](O)[C@@H](O[C@H]6[C@H](O)[C@@H](O)[C@@H](O[C@H]7[C@H](O)[C@@H](O)[C@@H](O[C@H]8[C@H](O)[C@@H](O)[C@@H](O[C@H]1[C@H](O)[C@H]2O)O[C@@H]8CO)O[C@@H]7CO)O[C@@H]6CO)O[C@@H]5CO)O[C@@H]4CO)O[C@@H]3CO`, for which the Potency result in assay [1] and in assay [6] was “inactive” in each case. The compound was classed as inactive in assay [2], in assay [3], in assay [4] and in assay [5].
In the case of `Oc1c(Cl)cc(Cl)c(Cl)c1Cc1c(O)c(Cl)cc(Cl)c1Cl`, the Potency result in assay [1] was “inactive”. For the same compound, the outcome in [2], in assay [3], in [4] and in assay [5] was inactive.
With `NCCNc1cccc2ccccc12`, the Potency entry in [1] and in assay [6] was “inactive” in each case. For the same compound, the call in assay [2], in assay [3], in [4] and in assay [5] was inactive.
Turning to `CCOC(=O)[C@H](CCc1ccccc1)N[C@@H](C)C(=O)N1[C@H](C(=O)O)C[C@H]2CCCC[C@@H]21`, in assay [6], the Potency result was “inactive”.
On to `NS(=O)(=O)Cc1noc2ccccc12`, for which the compound was called inactive in assay [7] and in [9].
`CCC(Cc1c(I)cc(I)c(N)c1I)C(=O)O` (centres undefined): the Potency entry in assay [6] is “inactive”.
Consider `COc1ccccc1N1CCN(CCCCNC(=O)c2ccc(-c3ccc(C(C)=O)cc3)cc2)CC1`, for which the Potency result in [8] was “inactive”.
On to `CC(C)(C)NC[C@H](O)COc1nsnc1N1CCOCC1`, for which the compound was called inactive in assay [7].
As to `CN1CCC[C@@H]1CCO[C@](C)(c1ccccc1)c1ccc(Cl)cc1`, the result in assay [7] and in assay [9] was inactive.
Take `COc1cc(C(=O)NCc2ccc(OCCN(C)C)cc2)cc(OC)c1OC`: the result in assay [8] was inactive.
Consider `COc1ccc(C(=O)c2ccccc2)c(O)c1`, for which the Potency entry in assay [1] and in assay [6] was “inactive” in each case. For the same compound, the result in [2], in assay [3], in [4] and in [5] was inactive.
With `NC(N)=NCc1cccc(I)c1`, in assay [7], the compound was called inactive.
As to `CN=C(N)NCCC[C@H](N)C(=O)O`, in assay [7], the compound was called inactive.
As to `Oc1ccc(Cl)cc1Cc1cc(Cl)ccc1O`, the Potency result in assay [1] is “inactive”. Further, the compound was classed as inactive in assay [3], in [4] and in [5].
For the compound `CC(C)NCC(O)c1ccc2ccccc2c1` (centres undefined), the Potency result in [6] was “inactive”.
